Consider 98 molecules from PMC4336329 (PLoS ONE, 2015).

Screen size: about 310,000 compounds; about 14,000 (4.5%) showed an effect of 50% or more. The effect is printed as a negative number. For the sample, strong results were picked, then their nearest neighbours and some compounds at random.
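Further: peak tail current of the secondary pulse compared with the same well before compound.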

For this test, the target named is human ether-à-go-go-related gene (hERG) potassium channel (human, UniProt Q12809). Nature of the test: primary screen, population patch clamp on CHO cells stably expressing hERG; higher = less effect of the substance.
human ether-à-go-go-related gene (hERG) potassium channel, sequence (Q12809 whole entry, looked up): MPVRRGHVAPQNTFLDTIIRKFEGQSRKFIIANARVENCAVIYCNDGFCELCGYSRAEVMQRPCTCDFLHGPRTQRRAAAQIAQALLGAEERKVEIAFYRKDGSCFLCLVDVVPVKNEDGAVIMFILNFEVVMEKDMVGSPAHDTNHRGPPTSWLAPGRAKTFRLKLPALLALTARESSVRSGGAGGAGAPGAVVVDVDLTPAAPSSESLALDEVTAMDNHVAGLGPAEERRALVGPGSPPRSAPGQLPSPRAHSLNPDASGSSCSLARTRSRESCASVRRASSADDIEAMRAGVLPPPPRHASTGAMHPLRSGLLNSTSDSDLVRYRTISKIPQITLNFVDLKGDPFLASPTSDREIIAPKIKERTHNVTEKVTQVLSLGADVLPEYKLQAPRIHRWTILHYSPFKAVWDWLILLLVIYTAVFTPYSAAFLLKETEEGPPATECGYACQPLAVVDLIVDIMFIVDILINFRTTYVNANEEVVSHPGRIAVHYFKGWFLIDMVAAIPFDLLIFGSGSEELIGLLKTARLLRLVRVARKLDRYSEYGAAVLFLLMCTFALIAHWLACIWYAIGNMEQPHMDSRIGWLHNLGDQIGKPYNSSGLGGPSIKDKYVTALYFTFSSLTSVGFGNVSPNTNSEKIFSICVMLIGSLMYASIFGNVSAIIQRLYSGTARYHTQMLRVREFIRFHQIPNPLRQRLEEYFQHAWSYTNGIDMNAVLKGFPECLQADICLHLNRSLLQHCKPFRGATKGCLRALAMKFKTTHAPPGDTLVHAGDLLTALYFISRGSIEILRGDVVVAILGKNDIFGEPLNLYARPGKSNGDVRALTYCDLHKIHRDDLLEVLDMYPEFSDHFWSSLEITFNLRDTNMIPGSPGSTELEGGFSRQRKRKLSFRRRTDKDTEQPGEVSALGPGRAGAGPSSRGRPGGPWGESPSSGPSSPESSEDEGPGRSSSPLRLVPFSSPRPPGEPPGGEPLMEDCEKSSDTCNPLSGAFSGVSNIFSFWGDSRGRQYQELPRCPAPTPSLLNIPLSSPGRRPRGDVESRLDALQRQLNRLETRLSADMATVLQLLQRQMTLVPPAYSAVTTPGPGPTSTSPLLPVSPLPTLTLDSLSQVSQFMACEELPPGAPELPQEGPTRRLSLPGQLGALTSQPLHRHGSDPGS
As to `Cc1ccc(NC(=O)c2cccc(S(=O)(=O)N3CCN(c4ccc(F)cc4)CC3)c2)nc1`, the “hERG current change (%, negative = inhibition) at 10uM” value is on record as -14.6%.

For the molecule `COc1ccc(NC(=O)/C(C#N)=C\c2cc(C)n(-c3ccc(Oc4ccc([N+](=O)[O-])cn4)cc3)c2C)cc1`, the “hERG current change (%, negative = inhibition) at 10uM” value was 10.8%. To `Cl.O=C(CN1CCN(C(=O)c2cccc(F)c2)CC1)NC1CCCCC1` belongs 2.39%; to `COc1cc(C(Nc2ccc3c(c2)OCO3)C(=O)NC2CCCCC2)cc(OC)c1OC` (centres unmarked), -61.7%.

`Cc1ccc2[nH]c3c(c2c1)CN(C(=O)CN1CCN(Cc2ccc4c(c2)OCO4)CC1)CC3`: the “hERG current change (%, negative = inhibition) at 10uM” value is given as -54.8%. To `Cc1ccc(Cn2c(=O)c3c(nc4n3CCN4Cc3ccco3)n(C)c2=O)cc1` belongs -17.9%. Then `CN(C)CCCN(C(=O)c1ccc2c(c1)CCCC2)c1nc2cc3c(cc2s1)OCO3.Cl`, with -71%.

Turning to `O=C(c1cccs1)N1CCN(Cc2ccccc2[N+](=O)[O-])CC1`, the “hERG current change (%, negative = inhibition) at 10uM” value is on record as -17.7%. Turning to `COc1ccccc1N1CCN(C(=O)CCCN2C(=O)c3cccc4cccc(c34)C2=O)CC1.Cl`, the “hERG current change (%, negative = inhibition) at 10uM” value is reported as -70.9%. As for `O=C(COC(=O)c1ccccn1)Nc1ncc(C(F)(F)F)cc1Cl`, the “hERG current change (%, negative = inhibition) at 10uM” value is -11.7%. Then `Cc1cccc(NC(=O)CSc2ccc3nnc(-c4cccnc4)n3n2)c1`, with -30.1%. Then `CC(=O)N1CCN(CC(=O)Nc2c(Cl)cc(Cl)cc2Cl)CC1`, with -54.2%; and `COc1ccc(C2c3ccc(O)cc3Oc3ncn4nc(-c5cccnc5)nc4c32)cc1OC` (centres unmarked), with -56.9%; and `CC(NC(=O)c1ccccc1)c1nnc(SCc2nc3ccccc3c(=O)[nH]2)n1C` (centres unmarked), with 14%. In the case of `Cc1cc(C(=O)OCn2nnc3ccccc3c2=O)c(C)o1`, the “hERG current change (%, negative = inhibition) at 10uM” value was -6.92%. As to `NC(=O)NC(=O)C(c1ccccc1)N1CCN(S(=O)(=O)c2ccc(Br)s2)CC1` (centres unmarked), the “hERG current change (%, negative = inhibition) at 10uM” value is on record as -52.2%. Then `CC(C(=O)O)N1C(=O)c2cccc3cccc1c23` (centres unmarked), with 1.97%; and `CC1(C)CC(=O)C(=Cc2cn(-c3ccccc3)nc2-c2ccccc2)C(=O)C1`, with -24.1%; and `COc1ccccc1NC(=O)CN1CCN(CC(=O)Nc2ccc3c(c2)OCCO3)CC1`, with -34.4%.

On to `COc1cccc(C(=O)Nc2cnn(C(C)C)c2)c1`, for which the “hERG current change (%, negative = inhibition) at 10uM” value was 9.94%. `c1ccc(OCc2noc(CN3CC[C@@H]4CCCC[C@H]4C3)n2)cc1`: the “hERG current change (%, negative = inhibition) at 10uM” value is 0.704%. Then `COCCNC(=O)CN1CCC(NC(=O)Nc2ccccc2)CC1`, with -8.21%.

For `CCOC(=O)CSc1nnc(CCc2nc3ccccc3[nH]2)n1C`, the “hERG current change (%, negative = inhibition) at 10uM” value is given as -0.184%. To `O=C(CCCCl)Nc1nc(-c2ccc3c(c2)OCCO3)cs1` belongs 9.6%; to `CCOC(=O)Cc1csc(NC(=O)C(C)c2ccc([N+](=O)[O-])cc2)n1` (centres unmarked), -55.9%; to `Cc1cc(C)nc(Sc2nc(Nc3ccccc3)nc(Sc3nc(C)cc(C)n3)n2)n1`, -4.94%. To `N#Cc1ccc(Nc2nc(-c3ccc(O)cc3O)cs2)cc1C(F)(F)F` belongs 11.9%; to `CCN(CCNCC(O)COCc1ccc(Cl)cc1)c1cccc(C)c1.O=C(O)C(=O)O` (centres unmarked), -18.2%. To `COc1cccc2c1OCC(CN1CCN(C3CCCCC3)C(CCO)C1)=C2` (centres unmarked) belongs -17%. For the molecule `CS(=O)(=O)c1ccc(C(=O)N2CCN(Cc3ccccc3)CC2)cc1`, the “hERG current change (%, negative = inhibition) at 10uM” value is -55%. Then `COc1ccc2oc(=O)cc(CN3CCOCC3)c2c1`, with 18.3%; and `O=C(Nc1ccccc1Cl)c1cnccn1`, with 2.9%.

Regarding `COc1ccccc1N1CCN(c2nc(C)cc(=O)[nH]2)CC1`, the “hERG current change (%, negative = inhibition) at 10uM” value is listed as 11.6%. To `O=S(=O)(Cc1noc(-c2ccc(Cl)cc2)n1)Cc1ccco1` belongs -4.77%. To `CCN(CC)C(=O)c1cccc(C)c1` belongs 0.757%. On to `CCN1CCN(S(=O)(=O)c2ccc(Cl)c(C(=O)N(C)CCOc3ccc(Cl)cc3)c2)CC1`, for which the “hERG current change (%, negative = inhibition) at 10uM” value is -52.8%. To `CC1=CC(=O)C=C(C)C1=NOC(=O)c1cccc([N+](=O)[O-])c1` belongs 9.59%; to `CC[n+]1c(/C=C2\C=C(C)CC(C)C2)sc2ccccc21.[I-]` (centres unmarked), 6.92%; to `Cc1ccc(C(=O)N/C(=C\c2cccs2)C(=O)NCC2CCCO2)cc1C` (centres unmarked), 6.35%. Consider `Cc1ccc(NS(=O)(=O)c2cc(C(=O)NCc3ccccn3)ccc2Cl)cc1C`, for which the “hERG current change (%, negative = inhibition) at 10uM” value is -47%. Then `CCCCN(CCCNC(=O)C1CCN(S(=O)(=O)N2CCOCC2)CC1)c1ccccc1`, with -48.8%.

As to `COc1ccc(-c2cc(=O)oc3cc(OC(=O)C4CCCCC4)c(Cl)cc23)cc1`, the “hERG current change (%, negative = inhibition) at 10uM” value is 11.2%. For `N#CC1=C(Nc2ccccc2)SC=C(c2ccc(Br)cc2)N=C1N1CCOCC1`, the “hERG current change (%, negative = inhibition) at 10uM” value is on record as -64.7%. Then `Cc1ccc(C(=O)N/C(=C\c2ccco2)C(=O)NCCCn2ccnc2)cc1C`, with -39.8%. Then `Cc1cc(C=C2C(=O)c3ccccc3C2=O)c(C)n1-c1ccc(C(=O)O)cc1`, with 1.68%; and `CCc1c(C#N)sc(C(N)=O)c1CC`, with 13.3%; and `O=C(Nc1nc2ccccc2n1CCN1CCCCC1)C1CCCCC1`, with -61.2%.

In the case of `O=C1/C(=N\S(=O)(=O)c2cccs2)C([n+]2ccc(CCCc3ccccc3)cc2)=C([O-])c2ccccc21`, the “hERG current change (%, negative = inhibition) at 10uM” value was -70.5%. Then `O=C(O)/C=C/C(=O)Nc1ccc(OC(F)(F)F)cc1Br`, with 15.7%; and `COc1ccc(N2CCN(C(=O)c3cn(CC4CCCCC4)nn3)CC2)cc1`, with -14.3%; and `CCN1C(=O)N[C@@H](c2cccc(C(F)(F)F)c2)[C@@H](C(=O)OC)[C@H]1C`, with -19%. Then `COc1cc2c3nnc(-c4ccc(F)cc4)c-3cn(Cc3ccc(F)cc3)c2cc1OC`, with -28.5%. To `COc1ccccc1C(=O)NCC(c1cccs1)N1CCc2ccccc21` (centres unmarked) belongs 1.26%; to `COc1ccccc1N1CCN(C(=O)c2cc(C(=O)N3CCN(c4ccccc4OC)CC3)cc([N+](=O)[O-])c2)CC1`, -0.436%; to `O=C(N/C(=C\c1ccccc1)C(=O)N1CCOCC1)c1ccc(Br)o1`, 3.18%.

As to `CCOc1ccccc1CN1CCC(n2nccc2NC(=O)CCCc2ccccc2)CC1`, the “hERG current change (%, negative = inhibition) at 10uM” value is listed as -83.7%. As for `CCN(CCn1cccn1)C(=O)c1cc(COc2ccc(F)c(F)c2)on1`, the “hERG current change (%, negative = inhibition) at 10uM” value is -96%. To `CCOc1ccc(NC(=O)c2cc([N+](=O)[O-])ccc2N2CCOCC2)cc1` belongs -55.5%; to `O=C(CSc1nc2cc(Cl)ccc2s1)N1CCN(C(=O)c2ccco2)CC1`, -71.6%; to `O=Cc1cn(CCC(=O)O)nc1-c1cccc2ccccc12`, 13.5%.

Take `O=S(=O)(c1cccc(Cl)c1)N1CCC(c2nc3ccccc3[nH]2)CC1`: the “hERG current change (%, negative = inhibition) at 10uM” value is recorded as 2.21%. For `COc1ccc(C(=O)NC2CCCCCCC2)cc1OC`, the “hERG current change (%, negative = inhibition) at 10uM” value is reported as 1.54%. To `CCCCOc1ccc(NC(=O)CSc2nnnn2C)cc1` belongs -2.43%; to `Brc1ccccc1OCCNCc1ccccc1.O=C(O)C(=O)O`, -29.8%.

Take `COc1c(O)ccc(/C=N/NC(=O)c2ccc3c(c2)OCCO3)c1[N+](=O)[O-]`: the “hERG current change (%, negative = inhibition) at 10uM” value was found to be 7.36%. To `COc1cc(C(=O)N2CCN(c3ncnc4sc(C)c(C)c34)CC2)cc(OC)c1OC` belongs -47.2%; to `O=C(C1=C[C@@H](C2CCCCC2)C[C@@H](OCc2ccc(CO)cc2)O1)N1CCN(Cc2ccc3c(c2)OCO3)CC1`, 4.46%. To `O=C(CSC(=S)N1CCCC1)N1CCN(S(=O)(=O)c2cccc([N+](=O)[O-])c2)CC1` belongs 5.69%; to `COC(=O)c1ccc(CN2CCCC(C(=O)Nc3cccc(-n4cccn4)c3)C2)cc1` (centres unmarked), -27.4%; to `COC(=O)c1ccccc1NC(=S)NC(=O)COc1ccccc1Cl`, -4.5%. Then `N#C/C(=C\c1c(N2CCOCC2)nc2ccccn2c1=O)S(=O)(=O)c1ccccc1`, with -63.2%; and `COc1ccc(Cl)cc1NC(=O)C1CCCN(S(C)(=O)=O)C1` (centres unmarked), with 5.29%. Consider `C=CCNc1scc(-c2ccccc2)[n+]1CC=C.[Br-]`, for which the “hERG current change (%, negative = inhibition) at 10uM” value is recorded as -21.4%. Then `CN(C/C=C/c1ccccc1[N+](=O)[O-])Cc1ccccc1`, with -46%; and `COc1ccc(Cl)cc1NC(=O)C1CC(=O)N(c2ccc(F)cc2)C1` (centres unmarked), with 4.41%; and `Cc1onc(-c2ccccc2)c1C(=O)OCC(=O)NC(C)c1ccc(Cl)cc1` (centres unmarked), with -7.03%. To `Cc1ccccc1NC(=O)c1csc2c1CCCC2` belongs -20.9%.

In the case of `OCCC1CN(Cc2cccc(C(F)(F)F)c2)CCN1Cc1ccccc1` (centres unmarked), the “hERG current change (%, negative = inhibition) at 10uM” value is -46.2%.

In the case of `Oc1ccccc1/C=N/c1c(-c2ccco2)nc2ccccn12`, the “hERG current change (%, negative = inhibition) at 10uM” value was determined as -4.17%.

On to `C#CCOc1ccc(/C=C2/C(=O)N(c3cccc(C(=O)O)c3)N=C2C)cc1OC`, for which the “hERG current change (%, negative = inhibition) at 10uM” value is recorded as -2.13%. To `Cn1c(CN2CCOCC2)nnc1SCC(=O)Nc1cccc(C(F)(F)F)c1` belongs -1.04%; to `CCOc1ccccc1NC(=O)Nc1ccc(OC)nc1`, 14.7%. In the case of `O=C(CN1CCC(N2CCCCC2)CC1)N1CCCc2ccccc21.O=C(O)C(=O)O`, the “hERG current change (%, negative = inhibition) at 10uM” value was found to be 20.7%. Then `CCCC(=O)Nc1sc(C)c(C)c1C#N`, with 2.9%; and `O=C(Nc1cccc(Cl)c1)/C(=C\c1cccnc1)NC(=O)c1ccco1`, with -67%; and `O=S(=O)(N1CCOCC1)N1CCN(c2ccccc2F)CC1`, with -8.17%.

Regarding `C/C=C(\C)C(=O)NCCN1C2=NC[C@H](Cc3ccccc3)N2C[C@@H]1Cc1ccc(OC)cc1`, the “hERG current change (%, negative = inhibition) at 10uM” value is -73.3%. Then `COCc1ccc(C(=O)NC2CC(C)(C)Cc3c2cnn3-c2ccc(OC)cc2)o1` (centres unmarked), with -29.3%; and `Cc1ccc(CN(C)C(=O)c2c(C)nn(-c3ccccc3)c2C)cc1`, with 8.12%; and `CC1(OC(=O)CCc2ccccc2)C(=O)C=C2C=C(c3ccc(C#N)cc3)N(Cc3ccccc3)C=C2C1=O` (centres unmarked), with -51.9%. To `CCOC(=O)C(=O)N=Nc1c(O)n(C)c2ccccc12` belongs 18.9%. Then `COc1ccc(CCN(C)C2CCCN(S(=O)(=O)C(C)C)C2)cc1OC` (centres unmarked), with -20.2%; and `O=C(Nc1ccc(F)c(F)c1)c1cccnc1`, with 0.898%.

As to `Cc1ccc2c(Cl)cc(Cl)c(OCC(=O)NCCc3ccccn3)c2n1`, the “hERG current change (%, negative = inhibition) at 10uM” value is given as -42.7%. Then `NNc1nc2sc3c(c2c(=O)[nH]1)CCc1ccccc1-3`, with 7.46%; and `COc1ccc(OC)c(C2=NOC(C(=O)Nc3cc(C)on3)C2)c1` (centres unmarked), with 17.2%. To `COc1cc(SC)ccc1C(=O)N1CCN(c2ccccc2)CC1` belongs -17.2%; to `CCOC(=O)c1ccc(NC(=O)CC2C(=O)N(c3ccccc3)C(=O)N2CCCOC)cc1` (centres unmarked), -4.49%.
